# From PubChem
# The entries come from a sample that favours hits as a whole.
# RBX1-CUL1 inh = blocks human RBX1-Cullin-1 di-ubiquitin formation | P62877+Q13616 | in vitro K48 di-Ub FRET, acceptor:donor ratio, 45 min | inhibition, % at 10 µM | 140,000 compounds, 0.6% hits | AID 1347404; in the data active = inhibition above about 25%
# Numbers without * were called inactive.
SMILES,RBX1-CUL1 inh
O=C1C(=O)c2c(C(=O)c3cccs3)coc2-c2ccccc21,-4.8
CN1C(=O)/C(=C/c2cc(Br)c(Sc3ccc(Cl)cc3)o2)C(=O)NC1=S,48.1*
OCCCc1nc2n(n1)C(c1cccs1)CC(c1ccc(Br)cc1)=N2 (configuration not stated),13.2
O=C(O)c1ccc(Cl)c(NCc2ccccc2)c1,22.4
COCC(=O)Oc1c(Sc2ccc(C)cc2)c(C)nn1C(C)(C)C,58.7*
Cc1ccc(C2=N/C(=C\c3ccccc3F)C(=O)N2Nc2ccccc2)cc1,4.9
COc1ccc(S(=O)(=O)N2CCCCCC2)cc1C(=O)N1CCOCC1,5.6
Cc1ccc(C(=O)O)cc1-c1ccc(/C=C2\SC(=O)N(Cc3ccccc3)C2=O)o1,14.0
CCc1nc2ccccc2c(=O)o1,1.6
COc1ccccc1CC(=O)NNS(=O)(=O)c1ccc(Cl)cc1,8.8
CCC(C)C(=O)Nc1nc2ccccc2s1 (configuration not stated),-0.1
CCOC(=O)c1c(SCc2ccccc2)nc2c3ccccc3ccn12,10.9
O=C1CC(=O)c2sc3nc(-c4ccccc4)ccc3c2N1,0.5
COC(=O)c1ccc(C(=O)OC)c(NC(=O)c2ccc(Br)cc2)c1,-8.9
C=CCN(C(=O)c1ccc2nc(-c3ccccc3)c(-c3ccccc3)nc2c1)c1ccccc1,4.5
CCOC(=O)c1c(C)sc(-c2c(-c3cccc(Cl)c3)[nH]c3c2c(=O)n(C)c(=O)n3C)c1O,45.0*
CS(=O)(=O)N1CCC(C(N)=O)(N2CCCCC2)CC1,6.5
O=C(O)CSC1=C(SCC(=O)O)C(=O)C(SCC(=O)O)=C(SCC(=O)O)C1=O,102.4*
O=C(Nc1ccc(S(=O)(=O)Nc2ccc(Cl)nn2)cc1)c1ccc(COc2cccc(Cl)c2)o1,14.2
COc1cccc(CC(C2CCN(Cc3cccc(OC)c3O)CC2)N(C)C(=O)c2ccco2)c1 (configuration not stated),5.2
COC(=O)c1cc(-c2ccc(/C=C3/C(=O)NN(c4ccc(C)cc4)C3=O)o2)ccc1Cl,13.0
O=C(c1ccc(Cl)s1)N1CCN(C2CCCCC2)CC1,71.6*
CN1c2ccccc2N(C)C1c1cccs1,5.7
CCN=C1CC=C(Br)C=C(C(=O)/C=C/c2cccc(Cl)c2Cl)C1=O,21.6
CCOC(=O)c1c2c(n(C)c1CNC(C)C)C(=O)C(=O)c1ccc(Br)cc1-2,97.9*
SMILES,RBX1-CUL1 inh
CCOC(=O)c1c(NC(=S)NC(NC(=O)c2ccco2)C(Cl)(Cl)Cl)sc2c1CCCC2 (configuration not stated),-0.5
COc1cc(/C=C2\C(=O)NN(c3ccccc3)C2=O)cc(Br)c1OCCCOc1ccc(C)cc1,11.0
O=[N+]([O-])c1cc(-c2ccncn2)sc1[N+](=O)[O-],40.7*
Cc1ccc(C(=O)O)cc1-c1ccc(/C=C2\SC(=O)N(Cc3ccc(F)cc3)C2=O)o1,-5.1
COc1ccc(C(C)=O)cc1NC(C)=O,1.5
CCOc1ccccc1CNc1ccc(O)cc1,45.8*
CN1CC=C2C(C#N)C(=N)C(C#N)(C#N)[C@H](c3ccccc3F)[C@H]2C1 (some centres not stated),2.0
O=C(O)CCNc1nc(-c2ccccc2)nc2ccccc12,3.0
CCn1c(=O)c2c(nc3n(C(C)c4ccccc4)c(C)c(C)n23)n(C)c1=O (configuration not stated),-0.8
O=c1/c(=C\c2ccc(O)cc2)sc2n1C(c1cccs1)C1=C(N=2)c2ccccc2CC1 (configuration not stated),9.6
CC(=O)c1ccc(NC(=O)/C=C/c2ccc(C)o2)cc1,7.1
CN(C)c1ccc(/C=C2\N=C(c3ccccc3)N(NC(=O)c3ccccc3Br)C2=O)cc1,40.1*
Cc1nn2c(C)c(C(=O)O)cnc2c1-c1ccccc1,2.4
Cc1ccc(OCCCOc2cccc(/C=C3\C(=O)NN(c4ccccc4)C3=O)c2)cc1,25.5*
CN(C1=C(Cl)C(=O)N(c2ccccc2Cl)C1=O)C1CCCCC1,1.5
COc1cc(/C=C2/C(=O)NN(c3ccc(C)c(Cl)c3)C2=O)ccc1OCc1ccccc1,0.9
O=C1C(=O)N(CCc2c[nH]c3ccccc23)C(c2ccc(O)cc2)C1C(=O)c1ccccc1 (configuration not stated),-3.4
COc1ccccc1/C=C/C(=O)C1C=C(Br)C=CC(=O)C1=O (configuration not stated),8.1
COc1cc(OC)c(N(C)C(=O)N=C2CN(CC(C)C)C(=O)c3ccccc32)cc1Cl,11.0
O=C(/C=C/c1cccs1)c1ccc2c(c1)OCCO2,1.3
Nc1ccccc1C(=O)Nc1cccc(Cl)c1,9.9
O=C1CC2C(C(=O)O)C3CCC2(CO1)O3 (configuration not stated),-4.8
CC(C)CC(=O)N1CCN(Cc2c(Cl)cccc2Cl)CC1,4.7
Cc1ccc(C(=O)Nc2ccc(F)cc2)cc1S(=O)(=O)N1CCOCC1,-3.9
CC(C)OC(=O)c1ccc(Cn2nnc3sc4c(c3c2=O)CCCC4)cc1,44.1*
COCC(=O)Nc1ccccc1C(=O)O,0.1
O=c1c2ccccc2nnn1Cc1ccccc1,-6.5
Cc1nn(-c2ccc(Cl)cc2)c2c(=O)c(I)cccc12,5.7
NC(=O)c1sc2nnc(-c3ccco3)c(-c3ccco3)c2c1N,-6.9
